Screening results (PubChem BioAssay)
HSP90 inh – HSP90 inhibitors, primary screen, cell lysate, luminescence; Rabbit reticulocyte lysate, luciferase refolding luminescence, 3 h; inhibition, % at 5.6 µM; hit rate 0.91% among 290,000; AID 1789, 2009;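 active = inhibition above the screen-wide mean plus 3 SD, computed separately per campaign, cut at about 16% in these data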;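 note: 0% = DMSO wells and 100% = 60 µM geldanamycin wells; inhibitors lower the luminescence because luciferase stays unfolded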
SENP8 block-1 – SENP8 protease inhibitors, primary screen, biochemical, luminescence; Sentrin-specific protease 8 (Homo sapiens), Q96LD8; purified SENP8, Z-RLRGG-aminoluciferin cleavage; inhibition, % at 10 µM; hit rate 1.2% among 330,000; AID 2540, 2010; in the data active = inhibition above about 50%
Platelet DG rel – inhibitors of platelet dense granule secretion, primary screen, cell-based, MLPCN, human platelets; inhibition, %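 (compounds screened at 7.5 µM in platelet-rich plasma)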; AID 1663, 2009; hit rate 0.22% among 300,000; human platelet-rich plasma, SFLLRN dense granule ATP release, luminescence;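 active = mean replicate score, as percent of positive control, at or above 50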
SENP7 inh – SENP7 protease inhibitors, primary screen, biochemical, luminescence, uHTS; recombinant SENP7, Z-RLRGG-aminoluciferin luminescence, 40 min; Sentrin-specific protease 7 (Homo sapiens), Q9BQF6; hit rate 1.5% among 330,000; inhibition, % at 5 µM;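 active = inhibition above about 50% at the single test dose, limit read from the data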;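 note: plate controls were DMSO with enzyme for no effect and no enzyme buffer wells for full effect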
SENP8 block-2 – human SENP8 protease inhibitors, primary screen, biochemical, fluorescence, Nedd8 protein substrate, uHTS; Sentrin-specific protease 8 (Homo sapiens), Q96LD8; recombinant SENP8; inhibition, % at 20 µM; hit rate 0.64% among 360,000; AID 602440, 2012; in the data active = inhibition mostly above about 40%, no sharp cut-off; inactive = mostly below about 27%
SENP6 inh – SENP6 protease inhibitors, primary screen, biochemical, luminescence, uHTS; hit rate 1.8% among 330,000; inhibition, % at 10 µM; Sentrin-specific protease 6 (Homo sapiens), Q9GZR1; Recombinant SENP6 catalytic domain, aminoluciferin luminescence;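 active = inhibition above about 50% at the single tested dose, limit read from the data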;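 note: plate controls were DMSO wells with enzyme for no effect and DMSO wells lacking enzyme for full effect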
Target sequence (Q9GZR1 628-1112 limits assumed): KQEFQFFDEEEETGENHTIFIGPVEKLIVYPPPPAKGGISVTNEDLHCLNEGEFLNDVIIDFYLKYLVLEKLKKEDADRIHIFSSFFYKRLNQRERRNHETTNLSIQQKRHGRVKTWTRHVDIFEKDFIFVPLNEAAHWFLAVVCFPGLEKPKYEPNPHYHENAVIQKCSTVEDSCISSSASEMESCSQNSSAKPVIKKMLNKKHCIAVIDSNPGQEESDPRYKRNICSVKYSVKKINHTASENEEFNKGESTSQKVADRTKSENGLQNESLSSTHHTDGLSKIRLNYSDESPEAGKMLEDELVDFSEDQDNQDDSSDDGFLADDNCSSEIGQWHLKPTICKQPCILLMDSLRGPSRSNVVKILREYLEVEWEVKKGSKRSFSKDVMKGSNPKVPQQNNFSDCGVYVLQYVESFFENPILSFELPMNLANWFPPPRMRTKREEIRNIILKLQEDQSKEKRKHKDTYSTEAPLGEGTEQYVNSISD
SENP8 conf – SENP8 protease inhibitors, retest, confirmation, biochemical, luminescence, single concentration. inhibition, % at 12.5 µM. Recombinant SENP8, Z-RLRGG-aminoluciferin luminescence, 60 min. hit rate 40% among 6,200. shares compounds with SENP7 inh;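 active = mean inhibition across replicates above about 50%, limit read from the data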
SENP6 conf – SENP6 protease inhibitors, confirmation, biochemical, luminescence, single concentration; shares compounds with SENP7 inh; recombinant SENP6, Z-RLRGG-aminoluciferin luminescence; inhibition, % at 12.5 µM; hit rate 58% among 6,200; AID 488915, 2010
SENP7 confirm – SENP7 protease inhibitors, retest, confirmation, biochemical, luminescence, single concentration. shares compounds with SENP7 inh. recombinant SENP7, Z-RLRGG-aminoluciferin luminescence, 40 min. inhibition, % at 12.5 µM. hit rate 69% among 6,200. AID 488917, 2010
Casp3 SENP sel – caspase-3 protease inhibitors, confirmation, selectivity assay for SENP inhibitor project, biochemical, single concentration | shares compounds with SENP7 inh | purified caspase-3, Z-DEVD-aminoluciferin luminescence, 60 min | inhibition, % at 12.5 µM | hit rate 60% among 6,200 | AID 488918, 2010;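 active = mean inhibition above about 50%, limit read from the data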;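 note: plate controls were enzyme with DMSO for no effect and wells without caspase-3 for full effect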
SENP luc ctr – luminescence interference (SENP counter-screen); shares compounds with SENP7 inh; Pre-incubated SENP8/Z-RLRGG-aminoluciferin, luciferase luminescence interference; inhibition, % at 12.5 µM; hit rate 39% among 6,200;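 active = mean inhibition above about 50% when retested at one dose, limit read from the data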;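 note: plate controls were DMSO wells with completed reaction for no effect and substrate without enzyme for full effect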
Starred values were filed as active, the others as inactive; nt = no result shown. The list is not random: actives were taken first. Their share in the collection is about 2.8%.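 Rule for the calls, unless noted: active = mean inhibition above about 50% in the one-dose retest (limit read from the data); inactive = the rest.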

SMILES	HSP90 inh	SENP8 block-1	Platelet DG rel	SENP7 inh	SENP8 block-2	SENP6 inh	SENP8 conf	SENP6 conf	SENP7 confirm	Casp3 SENP sel	SENP luc ctr
CC1CN(C(=O)CCS(=O)(=O)c2ccccc2)CC(C)O1 (stereo not given)	0	-7	-47	-5	9	-9	nt	nt	nt	nt	nt
O=C(O)C1CCN(S(=O)(=O)c2ccc(N3CCCC3C(=O)O)c([N+](=O)[O-])c2)CC1 (stereo not given)	-2	1	-3	5	6	5	nt	nt	nt	nt	nt
Cc1ccc(NC(=O)c2cccc(Oc3ccc([N+](=O)[O-])cc3)c2)c(C(=O)O)c1	-5	24	-6	2	16	42	nt	nt	nt	nt	nt
CCn1c2c(c3cc(C(=O)O)ccc31)CCCC2=O	2	4	nt	10	-451	-13	nt	nt	nt	nt	nt
COCCn1c(C)cc(C(=O)COC(=O)Cc2n[nH]c(=O)c3ccccc23)c1C	nt	-11	nt	-9	-3	6	nt	nt	nt	nt	nt
CC1(C)Cc2c(sc(NC(=O)C(=O)N3CCCC3)c2C(=O)O)CO1	-3	-7	-9	15	22	4	nt	nt	nt	nt	nt
Cc1cccc(C(=O)Nc2cccc(NC(=O)c3ccccc3)c2)c1	-3	4	-9	-4	13	20	nt	nt	nt	nt	nt
Cc1ccccc1C(C)NC(=O)COC(=O)Cn1cc(C(F)(F)F)ccc1=O (stereo not given)	nt	6	nt	5	19	-2	nt	nt	nt	nt	nt
O=C(Nc1sc2c(c1C(=O)O)CCCC2)c1cccc(Cl)c1	-4	91*	-4	38	-18	92*	96*	96*	99*	87*	96*
CC(c1ccco1)N(C(=O)c1ccc(Cl)c([N+](=O)[O-])c1)c1ccccn1 (stereo not given)	3	-8	4	7	6	-12	nt	nt	nt	nt	nt
CC1(OC(=O)c2ccc(Cl)nc2)C(=O)C=C2C=C(C3CC3)OC=C2C1=O (stereo not given)	nt	4	7	0	nt	-1	nt	nt	nt	nt	nt
O=C(OCC(=O)N1c2ccccc2Sc2ccccc21)c1ccc[n+]([O-])c1	3	-1	nt	-9	0	-13	nt	nt	nt	nt	nt
c1ccc(-n2nc3c(ccc4cnnc43)[nH]2)cc1	-3	74*	8	87*	-479	89*	50*	83*	97*	71*	30
O=C(Nc1cccc(F)c1)Nc1ccccn1	-2	28	1	47	3	58*	39	34	75*	54*	24
O=C(Oc1ccc(-c2cn3c(n2)SCC3)cc1)c1ccccc1	2	0	10	71*	26	40	12	22	16	51*	26
O=C(/C=C/c1ccco1)Nc1ccccc1C(=O)O	7	88*	0	83*	-10	93*	93*	94*	101*	97*	93*
Cc1cc(C(=O)Nc2cc(C(C)(C)C)on2)c(C)o1	-2	64*	11	71*	2	73*	15	25	44	51*	11
COc1ccc(C(=O)Nc2sc3c(c2C(=O)O)CC(C)(C)OC3)cc1	-4	44	2	43	-278	63*	8	56*	0	50*	2
O=C(Nc1ccccc1F)c1ccc(CSc2ncccn2)cc1	5	83*	-8	88*	6	87*	86*	86*	96*	90*	88*
O=C(Nc1nc2c(Br)cccc2s1)C1CC1	3	-10	16	11	10	0	nt	nt	nt	nt	nt
O=c1oc2c(CN3CCCCC3)c(O)ccc2cc1-c1nc2ccccc2[nH]1	nt	nt	nt	nt	-250	nt	nt	nt	nt	nt	nt
N=C1SCC(=O)N1c1nc(-c2ccccc2)cs1	-2	89*	-5	87*	10	96*	-5	4	-6	42	-5
CN(C)CCN(CC1CCCN(Cc2ccccc2F)C1)C(=O)c1ccc(Cl)cc1 (stereo not given)	1	11	0	-2	13	13	nt	nt	nt	nt	nt
COc1cc(OC)c2c(=O)cc(-c3cccnc3)oc2c1	0	nt	-9	nt	-309	nt	nt	nt	nt	nt	nt
Nc1ccc(N=Nc2ccccc2O)c(N)c1	nt	70*	13	79*	40	83*	77*	81*	95*	57*	82*
SMILES	HSP90 inh	SENP8 block-1	Platelet DG rel	SENP7 inh	SENP8 block-2	SENP6 inh	SENP8 conf	SENP6 conf	SENP7 confirm	Casp3 SENP sel	SENP luc ctr
COc1ccc(C(=O)Oc2ccc3c(c2)OCO3)cc1OC	3	29	2	60*	24	58*	25	48	80*	66*	61*
COc1cccc(NC(=O)C(=S)NC2CCCCC2)c1	4	10	-1	52*	19	-26	59*	65*	84*	48	33
O=C(NNC(=S)Nc1ccccc1Cl)c1ccccc1Cl	0	74*	-1	50	8	73*	40	28	18	10	13
O=C(c1ccccc1)c1cc(-c2ccccc2)on1	-2	97*	32	101*	16	99*	4	101*	104*	99*	94*
Nc1nc2c(-c3ccc(Br)cc3)nnn2c2ccccc12	-1	-7	12	70*	-286	-5	-1	2	-1	0	-4
CCNC(=O)C1CCCN(C(=O)c2ccc(C(=O)OC)cc2)CC1 (stereo not given)	nt	nt	nt	nt	16	nt	nt	nt	nt	nt	nt
O=C(CN1C(=O)c2ccccc2S1(=O)=O)NCc1ccccc1Cl	-2	-7	-2	5	-2	-1	nt	nt	nt	nt	nt
CN(CC(=O)N1CCOCC1)S(=O)(=O)c1ccc2ccccc2c1	0	-3	3	-2	1	-11	nt	nt	nt	nt	nt
CCOC(=O)c1sc(NC(=O)c2ccc3nc[nH]c3c2)nc1C	9	73*	-11	75*	-84	81*	12	72*	36	26	5
CCc1ccc(C(C)NC(=O)COC(=O)c2ccc(-n3cnnn3)cc2)cc1 (stereo not given)	nt	2	nt	2	-16	-6	nt	nt	nt	nt	nt
